Several values for one entry are separate records, joined by “and”; a condition that tells them apart may be missing. Identical values can stand only once. Records with an inconclusive call do not appear. A number with no mark means an inactive call. Activity calls are given as the source filed them. Calls come from the whole dose curve; as a rule, active = well fitted curve in the direction sought with a large enough effect; inconclusive = small, poorly fitted or top-dose-only effect, or another doubt; inactive = no such curve, though single readings can be large; an effect the other way counts as inactive or inconclusive.
Test: Primary qHTS for inhibitors of nuclear receptor binding SET domain protein 2 (NSD2) in an isogenic RCH-ACV NSD2 p.E1099K mutant (9B) (AID 1645876)
Conditions: RCH-ACV NSD2 E1099K (9B) viability, CellTiter-Glo, 72 h; series mostly up to 44.9 µM; activity change, negative = viability loss: at the top concentration
% is set by controls: 0 for no effect and ±100 for the full control effect; potency is the fitted concentration of half-maximal effect.
Note: nearly all actives have a fitted effect of over 70% in size.

SMILES	activity change, negative = viability loss	Potency	outcome
O=c1c2ccccc2nc2n1CCc1c-2[nH]c2ccccc12	-6.17%		
CN(C)Cc1c(C(=O)NCCOc2ccc(C(=O)NO)cc2)oc2ccccc12		515 nM (active) and 332 nM (active)	
CC(C)C[C@H](NC(=O)CNC(=O)c1cc(Cl)ccc1Cl)B(O)O		0.148 µM (active)	
CC(C)(C)c1cc(C(C)(C)C)c(NC(=O)c2c[nH]c3ccccc3c2=O)cc1O		14.8 µM (active)	
Nc1nc(-c2nn(Cc3ccccc3F)c3ncccc23)nc(N)c1N1CCOCC1	0.801% [at 17.3 µM]		
CN1c2cc(O)c(N=NC(N)=O)cc2CC1S(=O)(=O)O (configuration not stated)			inactive
O=C(O)c1ccc2cc(-c3ccc(O)c(C45CC6CC(CC(C6)C4)C5)c3)ccc2c1		0.934 µM (active)	
COc1cccc2c(NCc3ccccc3)nc(-n3c(N)nc4ccccc43)nc12		8.33 µM (active)	
COc1c(OCCCN2CCOCC2)ccc2c3n(c(=NC(=O)c4cnc(N)nc4)nc12)CCN3		9.4 nM (active) and 24.1 nM (active)	
CN1CC[C@@H](c2c(O)cc(O)c3c(=O)cc(-c4ccccc4Cl)oc23)[C@@H](O)C1		0.372 µM (active)	
CC(C)[C@H](C(=O)Nc1ccc(C(=O)NO)cc1)c1ccccc1	-98.1%		
Cc1ccc(-c2ncn(-c3ccc(Nc4nccc(-c5cccc(N6CCOCC6)c5)n4)cc3)n2)cn1		1.05 µM (active)	
C=C1C(=CC=C2CCC[C@]3(C)[C@@H]([C@H](C)C=C[C@H](C)C(C)C)CC[C@@H]23)C[C@@H](O)C[C@@H]1O			inactive
CN[C@H]1CCc2cc(OC)c(OC)c(OC)c2-c2ccc(OC)c(=O)cc21		0.105 µM (active)	
COc1cc2ncn(-c3cc(OCc4ccccc4C(F)(F)F)c(C(N)=O)s3)c2cc1OC		562 nM (active) and 1.05 µM (active)	
C=CC(=O)Nc1cc2c(Nc3ccc(F)c(Cl)c3)ncnc2cc1C#CC(C)(C)N1CCN(C)CC1		2.63 µM (active)	
C[C@@H]1CN(CC(=O)Nc2ccc3c(c2)Cc2cccc(-c4cc(=O)cc(N5CCOCC5)o4)c2S3)C[C@H](C)O1		5.9 µM (active)	
CC(C)c1ccc(Cn2ccc3c4c(N)nc(NC5CC5)nc4ccc32)cc1		0.372 µM (active)	

SMILES	activity change, negative = viability loss	Potency	outcome
CC[C@H](CO)Nc1nc(NCc2ccccc2)c2ncn(C(C)C)c2n1		14.8 µM (active)	
CN(c1ncccc1CNc1nc(Nc2ccc3c(c2)CC(=O)N3)ncc1C(F)(F)F)S(C)(=O)=O		5.17 µM (active)	
COCCn1c2c([n+](Cc3cnccn3)c1C)C(=O)c1ccccc1C2=O		0.0042 µM (active)	
C[C@@]12O[C@@H](C[C@]1(O)CO)n1c3ccccc3c3c4c(c5c6ccccc6n2c5c31)CNC4=O		0.0661 µM (active)	
NC(=O)c1cccc2cn(-c3ccc([C@@H]4CCCNC4)cc3)nc12		4.59 µM (active) and 2.63 µM (active)	
COc1ccc(CC2c3cc(OC)c(OC)cc3CC[N+]2(C)CCC(=O)OCCCCCOC(=O)CC[N+]2(C)CCc3cc(OC)c(OC)cc3C2Cc2ccc(OC)c(OC)c2)cc1OC (configuration not stated)		23.5 µM (active)	
CC(=O)SC[C@@H](C)C(=O)N1CCC[C@H]1C(=O)N[C@@H](Cc1ccccc1)C(=O)O			inactive
Cc1nc2ccc(CN(C)c3ccc(C(=O)N[C@@H](CCC(=O)O)C(=O)O)s3)cc2c(=O)[nH]1		53.1 nM (active) and 33.2 nM (active)	
Cc1ccc(S(=O)(=O)Nc2cc(Cl)ccc2C(=O)Nc2nc(-c3ccccc3)cs2)cc1	2.99%		
O=c1[nH]c(=O)n(C2CCCO2)cc1F (configuration not stated)	-16.4%		
O=C(CCCCCCNC(=O)c1cnc(N(c2ccccc2)c2ccccc2)nc1)NO		728 nM (active) and 2.95 µM (active)	
Cc1nc2cnc3ccc(C#Cc4cccnc4)cc3c2n1-c1ccc(C(C)(C)C#N)cc1		7.31 µM (active) and 148 nM (active)	
C=CC(=O)Nc1cc2c(Nc3ccc(F)c(Cl)c3)ncnc2cc1OCCCN1CCOCC1		1.68 µM (active) and 2.95 µM (active)	
CN(C)CCCN=c1c2ccccc2n(C)c2[nH]c(=O)n(C)c(=O)c12		13.2 µM (active)	
COc1cc(OC2CCN(C)CC2)ccc1Nc1ncc2c(n1)n(C1CCCC1)c(=O)n2C		5.25 µM (active)	
Nc1ccccc1NC(=O)c1ccc(CNC(=O)OCc2cccnc2)cc1		578 nM (active) and 742 nM (active)	
COc1cc2c(cc1-c1c(C)noc1C)ncc1[nH]c(=O)n([C@H](C)c3ccccn3)c12		0.468 µM (active)	
CN1CCN(c2ccc3nc(-c4c(N)c5c(F)cccc5[nH]c4=O)[nH]c3c2)CC1		1.3 µM (active) and 742 nM (active)	

Test: Primary qHTS for inhibitors of nuclear receptor binding SET domain protein 2 (NSD2) in an RCH-ACV wild type WT cells (2C) (AID 1645877)
Conditions: RCH-ACV (leukaemia line) NSD2 WT (2C) viability, CellTiter-Glo, 72 h; series mostly up to 44.9 µM; activity change, negative = cell killing: at the top concentration

SMILES	activity change, negative = cell killing	Potency	outcome
O=c1c2ccccc2nc2n1CCc1c-2[nH]c2ccccc12	-19.5%		
CN(C)Cc1c(C(=O)NCCOc2ccc(C(=O)NO)cc2)oc2ccccc12		515 nM (active) and 296 nM (active)	
CC(C)C[C@H](NC(=O)CNC(=O)c1cc(Cl)ccc1Cl)B(O)O		93.4 nM (active)	
CC(C)(C)c1cc(C(C)(C)C)c(NC(=O)c2c[nH]c3ccccc3c2=O)cc1O		16600 nM (active)	
Nc1nc(-c2nn(Cc3ccccc3F)c3ncccc23)nc(N)c1N1CCOCC1			inactive [at 17.3 µM]
CN1c2cc(O)c(N=NC(N)=O)cc2CC1S(=O)(=O)O (configuration not stated)	9.44%		
O=C(O)c1ccc2cc(-c3ccc(O)c(C45CC6CC(CC(C6)C4)C5)c3)ccc2c1		590 nM (active)	
COc1cccc2c(NCc3ccccc3)nc(-n3c(N)nc4ccccc43)nc12		8330 nM (active)	
COc1c(OCCCN2CCOCC2)ccc2c3n(c(=NC(=O)c4cnc(N)nc4)nc12)CCN3		8.4 nM (active) and 60.5 nM (active)	
CN1CC[C@@H](c2c(O)cc(O)c3c(=O)cc(-c4ccccc4Cl)oc23)[C@@H](O)C1		332 nM (active)	
CC(C)[C@H](C(=O)Nc1ccc(C(=O)NO)cc1)c1ccccc1	-98.8%		
Cc1ccc(-c2ncn(-c3ccc(Nc4nccc(-c5cccc(N6CCOCC6)c5)n4)cc3)n2)cn1		662 nM (active)	
C=C1C(=CC=C2CCC[C@]3(C)[C@@H]([C@H](C)C=C[C@H](C)C(C)C)CC[C@@H]23)C[C@@H](O)C[C@@H]1O	5.63%		
CN[C@H]1CCc2cc(OC)c(OC)c(OC)c2-c2ccc(OC)c(=O)cc21		118 nM (active)	
COc1cc2ncn(-c3cc(OCc4ccccc4C(F)(F)F)c(C(N)=O)s3)c2cc1OC		794 nM (active) and 1.18 µM (active)	
C=CC(=O)Nc1cc2c(Nc3ccc(F)c(Cl)c3)ncnc2cc1C#CC(C)(C)N1CCN(C)CC1		2630 nM (active)	
C[C@@H]1CN(CC(=O)Nc2ccc3c(c2)Cc2cccc(-c4cc(=O)cc(N5CCOCC5)o4)c2S3)C[C@H](C)O1		4680 nM (active)	
CC(C)c1ccc(Cn2ccc3c4c(N)nc(NC5CC5)nc4ccc32)cc1		417 nM (active)	

SMILES	activity change, negative = cell killing	Potency	outcome
CC[C@H](CO)Nc1nc(NCc2ccccc2)c2ncn(C(C)C)c2n1		13200 nM (active)	
CN(c1ncccc1CNc1nc(Nc2ccc3c(c2)CC(=O)N3)ncc1C(F)(F)F)S(C)(=O)=O		8330 nM (active)	
COCCn1c2c([n+](Cc3cnccn3)c1C)C(=O)c1ccccc1C2=O		5.9 nM (active)	
C[C@@]12O[C@@H](C[C@]1(O)CO)n1c3ccccc3c3c4c(c5c6ccccc6n2c5c31)CNC4=O		66.1 nM (active)	
NC(=O)c1cccc2cn(-c3ccc([C@@H]4CCCNC4)cc3)nc12		2.9 µM (active) and 2.35 µM (active)	
COc1ccc(CC2c3cc(OC)c(OC)cc3CC[N+]2(C)CCC(=O)OCCCCCOC(=O)CC[N+]2(C)CCc3cc(OC)c(OC)cc3C2Cc2ccc(OC)c(OC)c2)cc1OC (configuration not stated)		23500 nM (active)	
CC(=O)SC[C@@H](C)C(=O)N1CCC[C@H]1C(=O)N[C@@H](Cc1ccccc1)C(=O)O	4.31%		
Cc1nc2ccc(CN(C)c3ccc(C(=O)N[C@@H](CCC(=O)O)C(=O)O)s3)cc2c(=O)[nH]1		59.6 nM (active) and 23.5 nM (active)	
Cc1ccc(S(=O)(=O)Nc2cc(Cl)ccc2C(=O)Nc2nc(-c3ccccc3)cs2)cc1	-18%		
O=c1[nH]c(=O)n(C2CCCO2)cc1F (configuration not stated)	3.2%		
O=C(CCCCCCNC(=O)c1cnc(N(c2ccccc2)c2ccccc2)nc1)NO		365 nM (active) and 2.09 µM (active)	
Cc1nc2cnc3ccc(C#Cc4cccnc4)cc3c2n1-c1ccc(C(C)(C)C#N)cc1		8.2 µM (active) and 148 nM (active)	
C=CC(=O)Nc1cc2c(Nc3ccc(F)c(Cl)c3)ncnc2cc1OCCCN1CCOCC1		1.5 µM (active) and 2.95 µM (active)	
CN(C)CCCN=c1c2ccccc2n(C)c2[nH]c(=O)n(C)c(=O)c12		11800 nM (active)	
COc1cc(OC2CCN(C)CC2)ccc1Nc1ncc2c(n1)n(C1CCCC1)c(=O)n2C		3720 nM (active)	
Nc1ccccc1NC(=O)c1ccc(CNC(=O)OCc2cccnc2)cc1		459 nM (active) and 662 nM (active)	
COc1cc2c(cc1-c1c(C)noc1C)ncc1[nH]c(=O)n([C@H](C)c3ccccn3)c12		468 nM (active)	
CN1CCN(c2ccc3nc(-c4c(N)c5c(F)cccc5[nH]c4=O)[nH]c3c2)CC1		1.16 µM (active) and 742 nM (active)	

From PubChem BioAssay (NCATS)
